Experimental data: the supplement of paper PMC13380429
Structures can show the parent of a compound that is named as a salt.

Tested on: Vero E6 infected with SARS-CoV-2
Assay: inhibition of SARS-CoV-2 cytopathic effect; higher = more antiviral protection, active = above 15
Details: 48 h

Measured: inhibition of SARS-CoV-2 cytopathic effect

CN(C)CC/C=C1/c2ccccc2COc2ccc(CC(=O)O)cc21 [Olopatadine hydrochloride (Opatanol)]
inactive: 1 nM 1.34% | 8.33 nM 1.55% | 100 nM 1.65% | 833.33 nM 6.26% | 10000 nM 0.26%

O=C(Nc1ccccc1)N[C@H]1C[C@H](C(=O)O)Nc2cc(Cl)cc(Cl)c21
inactive: 1 nM -0.64% | 8.33 nM -2.48% | 100 nM 0.61% | 833.33 nM -0.05% | 10000 nM 0.62%

Oc1ccc([C@@H]2Oc3ccc(O)cc3[C@@H]3CCC[C@@H]32)cc1 [erteberel]
inactive: 1 nM -2.79% | 8.33 nM 0.52% | 100 nM -1.51% | 833.33 nM -4.66% | 10000 nM 2.31%

CCc1ccc2c(-c3cccc(Cl)c3)nc(=O)n(CC)c2n1
inactive: 1 nM -1.8% | 8.33 nM 0.23% | 100 nM 1.37% | 833.33 nM -1.65% | 10000 nM 0.57%

N[C@@H](CSCCCO)C(=O)O [fudosteine]
inactive: 1 nM 0.08% | 8.33 nM 1.3% | 100 nM 0.76% | 833.33 nM 1.15% | 10000 nM -1.74%

CCCCOc1cc(CC2CNC(=O)N2)ccc1OC (stereo not given)
inactive: 1 nM -0.73% | 8.33 nM 1.6% | 100 nM -3.01% | 833.33 nM -0.63% | 10000 nM -1.88%

COc1ccc2cccc(CCNC(C)=O)c2c1 [agomelatine]
inactive: 1 nM -0.83% | 8.33 nM 0.82% | 100 nM -2.18% | 833.33 nM -1.63% | 10000 nM 0.7%

Cc1ccc(-c2n[nH]c3c2C(c2cccc(O)c2)N(c2ccc(C(=O)O)cc2)C3=O)cc1 (stereo not given)
inactive: 1 nM -0.75% | 8.33 nM -0.46% | 100 nM 3.03% | 833.33 nM 3.6% | 10000 nM 5.17%

Clc1ccc2c(N3CCN(CCCN4CCN(c5ccnc6cc(Cl)ccc56)CC4)CC3)ccnc2c1 [piperaquine-phosphate]
inactive: 1 nM -0.04% | 8.33 nM 1.25% | 100 nM -0.14% | 833.33 nM -1.37% | 10000 nM -2.6%

c1ccc2c(c1)[I+]c1ccccc1-2 [diphenyleneiodonium]
inactive: 1 nM 0.63% | 8.33 nM 1.31% | 100 nM -0.64% | 833.33 nM -1.09% | 10000 nM 0.37%

C=CCNC(=O)c1cc([N+](=O)[O-])cc2c(=O)[nH]c(Nc3ccc(Cl)c(Cl)c3)nc12
inactive: 1 nM 0.56% | 8.33 nM 4.08% | 100 nM -1.8% | 833.33 nM 9.51% | 10000 nM 1.19%

c1cc(Cc2cnc[nH]2)ccn1 [immethridine]
inactive: 1 nM 0.32% | 8.33 nM 2.15% | 100 nM 0.76% | 833.33 nM 4.67% | 10000 nM 1.99%

N#CC(c1ccc(Cl)cc1)c1c(Cl)cc(-n2ncc(=O)[nH]c2=O)cc1Cl (stereo not given) [diclazuril]
inactive: 1 nM -4.3% | 8.33 nM -0.75% | 100 nM 0.27% | 833.33 nM 1.84% | 10000 nM 0.73%

CCC[C@H](N[C@@H](C)C(=O)N1[C@H](C(=O)O)C[C@@H]2CCCC[C@@H]21)C(=O)O [perindoprilat]
inactive: 1 nM 4.13% | 8.33 nM -0.1% | 100 nM 3.43% | 833.33 nM 0.42% | 10000 nM -3.18%

C[C@H](N)C(=O)O [L-alanine]
inactive: 1 nM 1.06% | 8.33 nM -0.48% | 100 nM 0.43% | 833.33 nM -0.48% | 10000 nM -4.52%

Cc1ncc(CN2CC=C(c3ccccc3)CC2)c(N)n1
inactive: 1 nM 0.67% | 8.33 nM 0.52% | 100 nM -0.09% | 833.33 nM 0.15% | 10000 nM 0.43%

CCC(NC(C)C)C(O)c1ccc(O)c(O)c1 (stereo not given) [isoetharine]
inactive: 1 nM -0.44% | 8.33 nM 0.06% | 100 nM -2.12% | 833.33 nM -0.61% | 10000 nM 1.5%

CO[C@@H]1COCC[C@@H]1N[C@@H]1CC[C@@](C(=O)N2CCc3ncc(C(F)(F)F)cc3C2)(C(C)C)C1
inactive: 1 nM 0.39% | 8.33 nM -0.35% | 100 nM 0.03% | 833.33 nM -0.05% | 10000 nM -5.58%

NS(=O)(=O)c1cc2c(cc1C(F)(F)F)NCNS2(=O)=O [hydroflumethiazide]
inactive: 1 nM 0.67% | 8.33 nM 2.12% | 100 nM 1.79% | 833.33 nM 0.37% | 10000 nM 0.46%
